# Reference: paper PMC11006913
# Numbering of substitutions follows the chain as printed.
# Legend:
# Assay in all cases: PBM; 200 nM protein, PBS
# Settings in all cases: dsDNA, one strand shown
# HOXB4 = HOXB4 (Homo sapiens, UniProt P17483 148-234)
# VENTX = target: T1, VENTX (Homo sapiens, UniProt O95231 78-163)
# T1 sequence: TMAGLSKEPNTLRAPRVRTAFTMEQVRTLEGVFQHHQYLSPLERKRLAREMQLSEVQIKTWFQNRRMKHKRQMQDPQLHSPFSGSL
# PAX4 [1] = target: T2, PAX4 (Homo sapiens, UniProt O43316 9-242, R200K)
# T2 sequence: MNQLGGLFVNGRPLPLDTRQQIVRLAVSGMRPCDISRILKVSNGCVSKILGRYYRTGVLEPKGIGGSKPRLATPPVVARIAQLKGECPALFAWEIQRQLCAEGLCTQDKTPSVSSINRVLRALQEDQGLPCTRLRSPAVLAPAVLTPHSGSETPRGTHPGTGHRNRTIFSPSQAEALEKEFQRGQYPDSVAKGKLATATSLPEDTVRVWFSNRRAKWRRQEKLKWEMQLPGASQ
# PAX4 [2] = target: T3, PAX4 (Homo sapiens, UniProt O43316 9-242)
# T3 sequence: T2 sequence with K192R
# PAX4 [3] = target: T4, PAX4 (Homo sapiens, UniProt O43316 9-242, F177V)
# T4 sequence: T2 sequence with F169V, K192R
# PAX4 [4] = target: T5, PAX4 (Homo sapiens, UniProt O43316 9-242, F177Y)
# T5 sequence: T2 sequence with F169Y, K192R
# VAX1 = VAX1 (Homo sapiens, UniProt Q5SQQ9 86-172)
# Chain of VAX1 (Q5SQQ9 86-172): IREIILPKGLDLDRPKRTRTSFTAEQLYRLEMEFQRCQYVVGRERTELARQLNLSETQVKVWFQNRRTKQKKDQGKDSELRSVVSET
# PAX4 [5] = target: T6, PAX4 (Homo sapiens, UniProt O43316 9-242, R227W)
# T6 sequence: T2 sequence with K192R, R219W
# HOXA2 [6] = target: HOXA2 (Homo sapiens, UniProt O43364 129-215, Y150S)
# Chain of HOXA2 (Homo sapiens, UniProt O43364 129-215, Y150S) (O43364 129-215 Y150S): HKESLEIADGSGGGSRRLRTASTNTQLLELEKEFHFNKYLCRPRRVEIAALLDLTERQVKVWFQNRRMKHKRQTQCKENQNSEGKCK
# HOXA2 [7] = target: HOXA2 (Homo sapiens, UniProt O43364 129-215)
# Chain of HOXA2 (Homo sapiens, UniProt O43364 129-215) (O43364 129-215): as the sequence (O43364 129-215 Y150S) above, with S22Y counted along it
# HOXB6 = HOXB6 (Homo sapiens, UniProt P17509 132-218)
# Chain of HOXB6 (P17509 132-218): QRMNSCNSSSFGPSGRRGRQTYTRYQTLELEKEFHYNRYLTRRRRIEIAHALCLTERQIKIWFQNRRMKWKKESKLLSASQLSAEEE
# HOXB9 [8] = target: HOXB9 (Homo sapiens, UniProt P17482 171-250, T197M)
# Chain of HOXB9 (Homo sapiens, UniProt P17482 171-250, T197M) (P17482 171-250 T197M): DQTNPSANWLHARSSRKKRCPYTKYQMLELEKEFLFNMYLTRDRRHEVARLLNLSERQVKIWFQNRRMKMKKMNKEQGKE
# HOXC9 [9] = target: HOXC9 (Homo sapiens, UniProt P31274 178-260, K195R)
# Chain of HOXC9 (Homo sapiens, UniProt P31274 178-260, K195R) (P31274 178-260 K195R): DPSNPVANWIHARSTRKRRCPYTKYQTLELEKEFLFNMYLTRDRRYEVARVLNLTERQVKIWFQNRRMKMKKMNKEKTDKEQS
# HOXC10 [10] = target: HOXC10 (Homo sapiens, UniProt Q9NYD6 254-340)
# Chain of HOXC10 (Homo sapiens, UniProt Q9NYD6 254-340) (Q9NYD6 254-340): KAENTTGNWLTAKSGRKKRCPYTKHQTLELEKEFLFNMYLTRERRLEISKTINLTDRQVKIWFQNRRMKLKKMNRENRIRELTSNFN
# HOXB9 [11] = target: HOXB9 (Homo sapiens, UniProt P17482 171-250)
# Chain of HOXB9 (Homo sapiens, UniProt P17482 171-250) (P17482 171-250): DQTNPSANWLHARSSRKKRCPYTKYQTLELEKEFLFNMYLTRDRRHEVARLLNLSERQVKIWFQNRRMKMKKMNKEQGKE
# HOXC9 [12] = target: HOXC9 (Homo sapiens, UniProt P31274 178-260)
# Chain of HOXC9 (Homo sapiens, UniProt P31274 178-260) (P31274 178-260): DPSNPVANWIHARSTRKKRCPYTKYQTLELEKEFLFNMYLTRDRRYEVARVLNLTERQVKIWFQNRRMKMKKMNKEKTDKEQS
# HOXC9 [13] = target: HOXC9 (Homo sapiens, UniProt P31274 178-260, R193K)
# Chain of HOXC9 (Homo sapiens, UniProt P31274 178-260, R193K) (P31274 178-260 R193K): as the sequence (P31274 178-260) above, with R16K counted along it
# HOXC10 [14] = target: HOXC10 (Homo sapiens, UniProt Q9NYD6 254-340, K271E)
# Chain of HOXC10 (Homo sapiens, UniProt Q9NYD6 254-340, K271E) (Q9NYD6 254-340 K271E): as the sequence (Q9NYD6 254-340) above, with K18E counted along it
# HOXB9 [15] = target: HOXB9 (Homo sapiens, UniProt P17482 171-250, R186Q)
# Chain of HOXB9 (Homo sapiens, UniProt P17482 171-250, R186Q) (P17482 171-250 R186Q): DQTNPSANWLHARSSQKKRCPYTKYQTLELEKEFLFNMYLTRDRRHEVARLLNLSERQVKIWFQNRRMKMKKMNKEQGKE
# HOXC9 [16] = target: HOXC9 (Homo sapiens, UniProt P31274 178-260, R222W)
# Chain of HOXC9 (Homo sapiens, UniProt P31274 178-260, R222W) (P31274 178-260 R222W): as the sequence (P31274 178-260) above, with R45W counted along it
# Chain of HOXB4 (P17483 148-234): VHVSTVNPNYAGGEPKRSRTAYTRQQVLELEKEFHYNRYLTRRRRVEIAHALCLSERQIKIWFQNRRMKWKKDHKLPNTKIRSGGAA
sequence,measurement,setting,value
GCAAGGGC,binding signal,HOXB4,"7.23 upbm affinity estimate (log intensity, higher = more binding, comparable within an allelic series)"
CTAATTAG,binding signal,HOXB4,"13.6 upbm affinity estimate (log intensity, higher = more binding, comparable within an allelic series)"
same,binding signal,VENTX,"13.5 upbm affinity estimate (log intensity, higher = more binding, comparable within an allelic series)"
same,binding signal,PAX4 [1],"12.5 upbm affinity estimate (log intensity, higher = more binding, comparable within an allelic series)"
same,binding signal,PAX4 [2],"13 upbm affinity estimate (log intensity, higher = more binding, comparable within an allelic series)"
same,binding signal,PAX4 [3],"11.2 upbm affinity estimate (log intensity, higher = more binding, comparable within an allelic series)"
same,binding signal,PAX4 [4],"11.8 upbm affinity estimate (log intensity, higher = more binding, comparable within an allelic series)"
same,binding signal,VAX1,"14.1 upbm affinity estimate (log intensity, higher = more binding, comparable within an allelic series)"
same,binding signal,PAX4 [5],"11.7 upbm affinity estimate (log intensity, higher = more binding, comparable within an allelic series)"
same,binding signal,HOXA2 [6],"10.9 upbm affinity estimate (log intensity, higher = more binding, comparable within an allelic series)"
same,binding signal,HOXA2 [7],"13.4 upbm affinity estimate (log intensity, higher = more binding, comparable within an allelic series)"
same,binding signal,HOXB6,"12.2 upbm affinity estimate (log intensity, higher = more binding, comparable within an allelic series)"
ACAATTAA,binding signal,HOXB4,"13 upbm affinity estimate (log intensity, higher = more binding, comparable within an allelic series)"
same,binding signal,HOXB9 [8],"10.1 upbm affinity estimate (log intensity, higher = more binding, comparable within an allelic series)"
same,binding signal,HOXC9 [9],"12.5 upbm affinity estimate (log intensity, higher = more binding, comparable within an allelic series)"
same,binding signal,HOXC10 [10],"12.2 upbm affinity estimate (log intensity, higher = more binding, comparable within an allelic series)"
same,binding signal,HOXB9 [11],"11.8 upbm affinity estimate (log intensity, higher = more binding, comparable within an allelic series)"
same,binding signal,HOXC9 [12],"12.6 upbm affinity estimate (log intensity, higher = more binding, comparable within an allelic series)"
same,binding signal,HOXC9 [13],"12.5 upbm affinity estimate (log intensity, higher = more binding, comparable within an allelic series)"
same,binding signal,HOXC10 [14],"12 upbm affinity estimate (log intensity, higher = more binding, comparable within an allelic series)"
same,binding signal,HOXB9 [15],"11.6 upbm affinity estimate (log intensity, higher = more binding, comparable within an allelic series)"
same,binding signal,HOXC9 [16],"11 upbm affinity estimate (log intensity, higher = more binding, comparable within an allelic series)"
same,binding signal,HOXB6,"11.9 upbm affinity estimate (log intensity, higher = more binding, comparable within an allelic series)"
TATTAGAA,binding signal,HOXB4,"10.9 upbm affinity estimate (log intensity, higher = more binding, comparable within an allelic series)"
same,binding signal,PAX4 [1],"11 upbm affinity estimate (log intensity, higher = more binding, comparable within an allelic series)"
same,binding signal,PAX4 [2],"11.3 upbm affinity estimate (log intensity, higher = more binding, comparable within an allelic series)"
same,binding signal,PAX4 [3],"10.3 upbm affinity estimate (log intensity, higher = more binding, comparable within an allelic series)"
CAATTAGC,binding signal,HOXB4,"13.3 upbm affinity estimate (log intensity, higher = more binding, comparable within an allelic series)"
same,binding signal,VENTX,"13.1 upbm affinity estimate (log intensity, higher = more binding, comparable within an allelic series)"
same,binding signal,PAX4 [1],"11.6 upbm affinity estimate (log intensity, higher = more binding, comparable within an allelic series)"
same,binding signal,PAX4 [2],"12.2 upbm affinity estimate (log intensity, higher = more binding, comparable within an allelic series)"
same,binding signal,PAX4 [3],"10.3 upbm affinity estimate (log intensity, higher = more binding, comparable within an allelic series)"
same,binding signal,PAX4 [4],"10.8 upbm affinity estimate (log intensity, higher = more binding, comparable within an allelic series)"
same,binding signal,VAX1,"13.5 upbm affinity estimate (log intensity, higher = more binding, comparable within an allelic series)"
same,binding signal,PAX4 [5],"10.8 upbm affinity estimate (log intensity, higher = more binding, comparable within an allelic series)"
same,binding signal,HOXA2 [6],"10.7 upbm affinity estimate (log intensity, higher = more binding, comparable within an allelic series)"
same,binding signal,HOXA2 [7],"12.6 upbm affinity estimate (log intensity, higher = more binding, comparable within an allelic series)"
AATTAACA,binding signal,HOXB4,"13 upbm affinity estimate (log intensity, higher = more binding, comparable within an allelic series)"
same,binding signal,HOXB9 [8],"9.97 upbm affinity estimate (log intensity, higher = more binding, comparable within an allelic series)"
same,binding signal,VENTX,"12.4 upbm affinity estimate (log intensity, higher = more binding, comparable within an allelic series)"
same,binding signal,PAX4 [1],"11.8 upbm affinity estimate (log intensity, higher = more binding, comparable within an allelic series)"
same,binding signal,PAX4 [2],"12.5 upbm affinity estimate (log intensity, higher = more binding, comparable within an allelic series)"
same,binding signal,PAX4 [3],"10.8 upbm affinity estimate (log intensity, higher = more binding, comparable within an allelic series)"
same,binding signal,PAX4 [4],"11.2 upbm affinity estimate (log intensity, higher = more binding, comparable within an allelic series)"
same,binding signal,VAX1,"12.9 upbm affinity estimate (log intensity, higher = more binding, comparable within an allelic series)"
same,binding signal,PAX4 [5],"11.2 upbm affinity estimate (log intensity, higher = more binding, comparable within an allelic series)"
same,binding signal,HOXA2 [6],"11 upbm affinity estimate (log intensity, higher = more binding, comparable within an allelic series)"
same,binding signal,HOXA2 [7],"12.2 upbm affinity estimate (log intensity, higher = more binding, comparable within an allelic series)"
same,binding signal,HOXB6,"11.7 upbm affinity estimate (log intensity, higher = more binding, comparable within an allelic series)"
ACTAATTA,binding signal,HOXB4,"13.5 upbm affinity estimate (log intensity, higher = more binding, comparable within an allelic series)"
same,binding signal,HOXB9 [8],"10.1 upbm affinity estimate (log intensity, higher = more binding, comparable within an allelic series)"
same,binding signal,HOXC9 [9],"12.5 upbm affinity estimate (log intensity, higher = more binding, comparable within an allelic series)"
same,binding signal,VENTX,"13.3 upbm affinity estimate (log intensity, higher = more binding, comparable within an allelic series)"
same,binding signal,PAX4 [1],"12.2 upbm affinity estimate (log intensity, higher = more binding, comparable within an allelic series)"
same,binding signal,PAX4 [2],"12.7 upbm affinity estimate (log intensity, higher = more binding, comparable within an allelic series)"
same,binding signal,PAX4 [3],"10.8 upbm affinity estimate (log intensity, higher = more binding, comparable within an allelic series)"
same,binding signal,HOXC10 [14],"11.9 upbm affinity estimate (log intensity, higher = more binding, comparable within an allelic series)"
same,binding signal,PAX4 [4],"11.4 upbm affinity estimate (log intensity, higher = more binding, comparable within an allelic series)"
same,binding signal,VAX1,"14 upbm affinity estimate (log intensity, higher = more binding, comparable within an allelic series)"
same,binding signal,PAX4 [5],"11.4 upbm affinity estimate (log intensity, higher = more binding, comparable within an allelic series)"
same,binding signal,HOXA2 [6],"11 upbm affinity estimate (log intensity, higher = more binding, comparable within an allelic series)"
same,binding signal,HOXA2 [7],"13.3 upbm affinity estimate (log intensity, higher = more binding, comparable within an allelic series)"
same,binding signal,HOXB6,"12.4 upbm affinity estimate (log intensity, higher = more binding, comparable within an allelic series)"
CTCAATTA,binding signal,HOXB4,"13.1 upbm affinity estimate (log intensity, higher = more binding, comparable within an allelic series)"
same,binding signal,VAX1,"12.9 upbm affinity estimate (log intensity, higher = more binding, comparable within an allelic series)"
same,binding signal,HOXA2 [6],"10.8 upbm affinity estimate (log intensity, higher = more binding, comparable within an allelic series)"
same,binding signal,HOXA2 [7],"12.1 upbm affinity estimate (log intensity, higher = more binding, comparable within an allelic series)"
ACTAATTG,binding signal,HOXB4,"13.1 upbm affinity estimate (log intensity, higher = more binding, comparable within an allelic series)"
same,binding signal,VENTX,"12.9 upbm affinity estimate (log intensity, higher = more binding, comparable within an allelic series)"
same,binding signal,PAX4 [1],"11.5 upbm affinity estimate (log intensity, higher = more binding, comparable within an allelic series)"
same,binding signal,PAX4 [2],"12.1 upbm affinity estimate (log intensity, higher = more binding, comparable within an allelic series)"
same,binding signal,PAX4 [3],"10.3 upbm affinity estimate (log intensity, higher = more binding, comparable within an allelic series)"
same,binding signal,PAX4 [4],"10.7 upbm affinity estimate (log intensity, higher = more binding, comparable within an allelic series)"
same,binding signal,VAX1,"13.3 upbm affinity estimate (log intensity, higher = more binding, comparable within an allelic series)"
same,binding signal,PAX4 [5],"10.8 upbm affinity estimate (log intensity, higher = more binding, comparable within an allelic series)"
same,binding signal,HOXA2 [6],"10.8 upbm affinity estimate (log intensity, higher = more binding, comparable within an allelic series)"
same,binding signal,HOXA2 [7],"12.4 upbm affinity estimate (log intensity, higher = more binding, comparable within an allelic series)"
